# Assay results published in PubChem BioAssay AID624404 (Broad Institute, 2012).
# Among all 1,800 compounds or so, about 710 (39%) were called active. Another 28% or so got no clear call; they are omitted.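 How the source made its calls: active means luciferase signal rise whose fitted curve crosses a set activity limit at or below the top valid tested dose; inconclusive means flat fit with 30 to 70% rise, or poor fit; inactive means signal falling, flat within 30%, or crossing above top dose.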 A selection follows. Measured potencies and affinities stand elsewhere.
# Assay: reporter signal increase, D54 LucT cells – cell-based, luminescence, cherry pick, counter-screen for N-linked glycosylation inhibitor project, dose response (AID 624404);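 further: 0% = median neutral control signal and 100% = twice that signal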
# Details: D54 LucT luciferase reporter counterscreen, 24 h; series mostly up to 19.5 µM; activity increase (luciferase signal): at the top concentration
row,SMILES,activity increase (luciferase signal)
1,COC(=O)Nc1ccc(S(=O)(=O)N2CCCc3ccccc32)cc1,-15.6% (inactive)
2,COC(=O)c1ccc(S(=O)(=O)N2CCc3ccccc32)cc1,47.4% (inactive)
3,O=C1CCCN1c1ccc(S(=O)(=O)Nc2ccc3c(c2)OCCO3)cc1,35.6% (inactive)
4,Cc1nc([N+](=O)[O-])c(Sc2nc3ccccc3[nH]2)n1Cc1ccccc1,19.7% (inactive)
5,COc1ccc(OC)c(NS(=O)(=O)c2ccc(SC)cc2)c1,16.3% (inactive)
6,O=C1/C(=C/c2ccccc2)CCc2ccc(Cl)nc21,29.5% (inactive)
7,c1cc2c3c(cccc3c1)C(N1CCCCC1)=N2,-6.38% (inactive)
8,Nc1c(N(CCC2=CCCCC2)C(=O)COc2ccc(F)cc2Cl)c(=O)[nH]c(=O)n1Cc1ccccc1,-73.5% (inactive)
9,COc1ccc(-c2cc(C(F)F)n3ncc(C(=O)N4CCc5ccccc54)c3n2)cc1,-4.74% (inactive)
10,O=c1cc(-c2ccccc2)[nH]n1-c1nc2ccccc2[nH]1,-17.5% (inactive)
11,CCCCCc1ccc(OCCC[n+]2ccccc2)c(CCCCC)c1,-63.6% (inactive)
12,Cc1cnc(C(=O)OCC(=O)NC2CCCCCCC2)cn1,49.4% (inactive)
13,NC(=O)[C@H]1CC2(CC(c3cccc(NC(=O)COc4ccc(Cl)cc4)c3)=NO2)CN1C(=O)C(c1ccccc1)c1ccccc1 (stereo not given in full),-31.4% (inactive)
14,O=C(N/N=C\c1cccnc1)c1cc(-c2ccccc2)nc2c(Cl)cccc12,-40.5% (inactive)
15,COc1ccc(NC(=O)c2nc(C)c(C3(C)CC(c4ccccc4)=NO3)s2)cc1 (stereo not given),21.9% (inactive)
16,CCOC(=O)C1=C(Cc2ccc(F)cc2)C(=O)c2ccccc2C1=O,39% (inactive)
17,CCOC(=O)c1c(C)nc2sc3c(=O)n(-c4ccc(C)cc4)cnc3c2c1-c1ccc(OC)cc1,1.25% (inactive)
18,COc1ccc(Cn2c(=O)cc(N)n(-c3ccccc3C)c2=O)cc1,45.7% [at 5 µM] (inactive)
19,COC(=O)c1ccccc1NC(=O)Cn1nnc(-c2ccc(OC)cc2)n1,41% (inactive)
20,CCOc1ccc(OCC(=O)N(CCC2=CCCCC2)c2c(N)n(Cc3ccccc3)c(=O)[nH]c2=O)cc1,-36.8% (inactive)
21,CC(C)CN(C(=O)COC(=O)CCSc1ccc(Cl)cc1)c1c(N)n(Cc2ccccc2)c(=O)[nH]c1=O,0.545% (inactive)
22,COc1ccc(-c2cc(-c3ccccc3)c(C#N)c(S(C)=O)n2)cc1 (stereo not given),-12.6% (inactive)

row,SMILES,activity increase (luciferase signal)
1,Cc1cc(Br)cc2c(C(=O)Nc3c(C)n(C)n(-c4ccccc4)c3=O)cc(-c3cccs3)nc12,22.6% [at 5 µM] (inactive)
2,CCCn1c(CN2CCN(C(=O)OCC)CC2)nc2cc(NC(=O)CC)ccc21,23% (inactive)
3,CN1CCN(CC(=O)Nc2cc(N(C)C)nc3ccccc23)CC1,15.8% (inactive)
4,CC(C)(C)NCC(O)CON=C1c2ccccc2-c2ccccc21 (stereo not given),-11.5% (inactive)
5,Cc1ccccc1OCCOC(=O)c1c(-c2ccccc2)noc1C,5.79% (inactive)
6,Cc1ccc(-c2cc(C(F)F)n3ncc(C(=O)N4CCc5ccccc54)c3n2)cc1,-8.28% (inactive)
7,CC(C)Oc1ccccc1C1CC(=O)Nc2cc3c(cc21)OCO3 (stereo not given),13% (inactive)
8,CCOc1cccc2sc(Nc3nc4ccc(NC(C)=O)cc4s3)nc12,-31.6% (inactive)
9,Cc1cc(C)c2c(N)c3ccccc3nc2n1,3.64% (inactive)
10,CCc1ccc2nc3nc(C)cc(C)c3c(N)c2c1,-2.78% (inactive)
11,C=CCN1c2ccccc2[C@]23C[C@@H](C(=O)OC)N(C(=O)c4ccc(Br)cc4)C2=NC(C(=O)OC)=C(C(=O)OC)[C@H]13,-7.77% (inactive)
12,COC(=O)C1=C(C(=O)OC)[C@@H]2N(Cc3ccccc3)c3ccccc3[C@@]23C[C@@H](C(=O)OC)N(C(=O)c2cc(C)oc2C)C3=N1,2.73% (inactive)
13,CCCOC(=O)c1[nH]c2c(c1C)C(=O)CC(c1cccs1)C2 (stereo not given),-7.69% (inactive)
14,COc1ccc(/C=C2\SC(=S)N(CCC(=O)NC3CCCC3)C2=O)cc1OC,-13.3% (inactive)
15,COc1cc2c3c(cccc3c1)C(=O)N(CCN1CCCC1)C2=O,0.522% (inactive)
16,COc1cc(/C=C2/C(=O)N(C)C(=S)N2C)ccc1OCc1cccc(F)c1,-47.8% (inactive)
17,Cc1ccc(C)c(N2CCN(S(=O)(=O)c3ccc(-c4ccc(=O)[nH]n4)o3)CC2)c1,13.6% (inactive)
18,CC1(C(=O)NCc2cccs2)Cc2c(-c3ccc(C(N)=O)cc3)ccnc2O1 (stereo not given),13.2% (inactive)
19,CC(=O)c1cccc(-c2ccnc3c2CC(C(=O)NCc2cccs2)O3)c1 (stereo not given),31.3% (inactive)
20,CC(=O)Nc1cccc(-c2ccnc3c2CC(C(=O)NCc2ccc(F)c(F)c2)O3)c1 (stereo not given),4.2% (inactive)
21,Cc1ccc(CNC(=O)Cc2ccc(-n3c(=O)[nH]c4ccsc4c3=O)cc2)cc1,-2.38% (inactive)
22,COc1cc(C2CC(=O)Nc3cc(C)c(C)cc32)cc(OC)c1OC (stereo not given),37.1% (inactive)

row,SMILES,activity increase (luciferase signal)
1,CN1CCN(C(c2ccc(Br)cc2)c2cc(Cl)c3cccnc3c2O)CC1 (stereo not given),97.6% (inactive)
2,COc1ccc2noc3c2c1C(=O)c1ccccc1-3,29.6% (inactive)
3,COc1cc(C)c2sc3ccccc3c(=O)c2c1NCCN(C)C,-86.3% (inactive)
4,CCN(CC)CCCNc1ccc2ncn3c4ccc(O)cc4c(=O)c1c23,-16.4% (inactive)
5,CN(C)CCNc1ccc2nnn3c4ccc(O)cc4c(=O)c1c23,-11.4% (inactive)
6,COc1ccc2sc3cccc(NCCN(C)C)c3c(=O)c2c1,102% (inactive)
7,COc1ccc(-n2c(C)cc(C(=O)CCl)c2C)cc1,-1.73% (inactive)
8,c1ccc2sc(Sc3ncnc4sccc34)nc2c1,2.04% (inactive)
9,COc1ccc2c(C)nc(Nc3nc(-c4ccccc4)cc(=O)[nH]3)nc2c1,-0.912% [at 5 µM] (inactive)
10,O=C(NCc1cccs1)C1CC(c2ccc(Cl)c(Cl)c2)=NO1 (stereo not given),27.1% (inactive)
11,COc1cc(OC)c(C2=NOC(C(=O)NCc3cccs3)C2)cc1Cl (stereo not given),35.5% (inactive)
12,COc1ccc(C2=NOC(C(=O)NCc3ccco3)C2)cc1OC (stereo not given),31.1% (inactive)
13,CCn1cc2nc(SCC(=O)Nc3ccc(OC)cc3OC)n(Cc3ccc(OC)cc3)c(=O)c2n1,-4.92% (inactive)
14,Cn1c(SCC(=O)c2ccccc2)ncc(C(=O)Nc2ccc(F)cc2)c1=O,99.3% (inactive)
15,CC(=O)c1cccc(NC(=O)CSc2ncc(C(=O)Nc3ccccc3)c(=O)n2C)c1,-6.67% (inactive)
16,COc1ccc(CN(C)c2ncnc3sccc23)c(OC)c1OC,7.71% (inactive)
17,Cc1ccc(/C=N/NC(=O)c2c(C)nc3ccc(Br)cn23)cc1,37.3% (inactive)
18,O=C(N/N=C/c1cccnc1)c1cc(-c2ccc(Br)cc2)nc2ccccc12,24.2% (inactive)
19,NC(N)=N/N=C/c1ccc2cccc(OCc3ccccc3)c2n1,20.1% (inactive)
20,Cc1ccc(/C=N/NC(=O)CCn2nc(C)cc2C)c(C)c1,21.3% (inactive)
21,Brc1ccc(CSc2ccc3nnc(-c4cccnc4)n3n2)cc1,-12.3% (inactive)
